# Experimental data reported in PubChem BioAssay (NCI).
# The panel holds about 79,000 compounds, 15% with a hit somewhere; the sample as a whole holds those more often. Values without a mark were called inactive. Calls of active or inactive are those of the source. Cut-off read from the data, not from the text of the source: active = growth inhibition above about 70%; inactive = the rest.
# Legend:
# [1] = NCI Yeast Anticancer Drug Screen. Data for the rad52 strain (AID 147);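 note: 0% = growth of vehicle-treated control cultures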; conditions: S. cerevisiae rad52 mutant growth inhibition, hits give high values
# Outline: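 Screen used a yeast mutant impaired in DNA repair. After compound exposure, growth was measured. Values reflect inhibition compared with vehicle-treated cells.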
# [2] = NCI Yeast Anticancer Drug Screen. Data for the wt1 strain (AID 149);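 note: 0% = growth of vehicle-treated wt1 cultures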; conditions: S. cerevisiae wt1 strain (SPY 50644) growth inhibition, hits give high values
# Outline: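 Each compound is tested on wt1 yeast and the loss of growth versus vehicle gives the inhibition value.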
# [3] = NCI Yeast Anticancer Drug Screen. Data for the rad50EPP+ strain (AID 151);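 note: 0% = growth of vehicle-treated control cultures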; conditions: S. cerevisiae rad50 mutant strain, hits give high values
# Outline: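 Exposing the rad50EPP+ strain to each compound, growth was compared with vehicle-only cultures to give inhibition.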
# [4] = NCI Yeast Anticancer Drug Screen. Data for the mgt1 strain (AID 153); conditions: S. cerevisiae mgt1 mutant growth inhibition, hits give high values
# Outline: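 Genetically defined yeast (mgt1) treated with compound; inhibition of growth expressed against vehicle-treated controls.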
# [5] = NCI Yeast Anticancer Drug Screen. Data for the rad50 strain (AID 155);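 note: 0% = growth of vehicle-only cultures of the same strain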; conditions: S. cerevisiae rad50 strain growth inhibition, hits give high values
# Outline: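 Vehicle-treated cultures provide the reference for the growth inhibition reported for compound-exposed, repair-deficient yeast.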
# [6] = NCI Yeast Anticancer Drug Screen. Data for the mec2-1 strain (AID 157); conditions: S. cerevisiae mec2-1 strain, hits give high values
# Outline: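 Readout is yeast growth inhibition, normalised to vehicle-treated controls, in the mec2-1 strain exposed to compound.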
# [7] = NCI Yeast Anticancer Drug Screen. Data for the rad14 strain (AID 159);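 note: 0% = growth of vehicle-treated control cultures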; conditions: S. cerevisiae rad14 strain growth inhibition, hits give high values
# Outline: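 Inhibition of growth is reported for a repair-deficient yeast mutant following compound treatment, calculated relative to cultures that received vehicle.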
# [8] = NCI Yeast Anticancer Drug Screen. Data for the sgs1 mgt1 strain (AID 161);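 note: 0% = growth of cultures given vehicle only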; conditions: S. cerevisiae sgs1 mgt1 strain, hits give high values
# Outline: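 Percent growth inhibition was derived by comparing compound-exposed mutant yeast with vehicle-exposed cultures. The strain carries alterations in DNA damage repair.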
# [9] = NCI Yeast Anticancer Drug Screen. Data for the CLN2oe strain (AID 163);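 note: 0% = growth of vehicle-only control cultures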; conditions: S. cerevisiae CLN2oe strain, hits give high values
# Outline: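 Values reflect how much compound exposure reduced yeast growth, referenced to vehicle-exposed cells. Assay organism is a strain with a defined genetic change affecting cell-cycle control.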
# [10] = NCI Yeast Anticancer Drug Screen. Data for the cln2 rad14 strain (AID 165);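 note: 0% = growth equal to vehicle treated cultures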; conditions: S. cerevisiae cln2 rad14 strain, hits give high values
# Outline: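 Relative to vehicle controls, growth inhibition of compound-treated cln2 rad14 yeast was recorded.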
# [11] = NCI Yeast Anticancer Drug Screen. Data for the bub3 strain (AID 167); conditions: S. cerevisiae bub3 mutant strain, hits give high values
# Outline: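 Mutant yeast screening strain plus compound; vehicle-treated cultures serve as the 0% inhibition reference.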
# [12] = NCI Yeast Anticancer Drug Screen. Data for the wt2 strain (AID 169); conditions: S. cerevisiae wt2 strain growth inhibition, hits give high values
# Outline: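 Values express reduction in yeast growth under compound treatment, referenced to vehicle-treated cells.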
# [13] = NCI Yeast Anticancer Drug Screen. Data for the mlh1 strain (AID 171);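 note: 0% = growth of vehicle-treated control cultures of the same strain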; conditions: S. cerevisiae mlh1 strain growth inhibition, hits give high values
# Outline: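 Steps: expose the defined-mutant yeast strain to compound; expose a parallel culture to vehicle; measure growth; express compound effect as inhibition relative to the vehicle culture.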
# [14] = NCI Yeast Anticancer Drug Screen. Data for the sgs1 strain (AID 173);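 note: 0% = growth of vehicle-only control cultures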; conditions: S. cerevisiae sgs1 mutant, hits give high values
# Outline: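 Treat defined-mutant yeast with compound; measure growth; calculate inhibition relative to vehicle-treated cells.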
# [15] = NCI Yeast Anticancer Drug Screen. Data for the mlh1 rad18 strain (AID 175); conditions: S. cerevisiae mlh1 rad18 strain growth inhibition, hits give high values
# Outline: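 Test agents were incubated with a yeast strain of defined genotype (DNA damage repair defect). Inhibition of growth was derived by comparison with vehicle-exposed cultures.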
# [16] = NCI Yeast Anticancer Drug Screen. Data for the rad18 strain (AID 177); conditions: S. cerevisiae rad18 mutant growth inhibition, hits give high values
# Outline: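 A genetically defined yeast mutant impaired in DNA damage repair was treated with test compounds, then its growth was measured against cultures receiving vehicle alone.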
# [17] = at 5.0 µM (retest, dose inferred, filed as 0.5)
# [18] = at 50.0 µM (retest, dose inferred, filed as 5.0)
smiles,measurement,setting,value
CNC(=O)OCc1c2ccncc2c(C)c2c1[nH]c1ccccc12,growth inhibition,[1]; at 1.2 µM,59%
same,growth inhibition,[1]; at 3.7 µM,82% (active)
same,growth inhibition,[1]; at 11.0 µM,88% (active)
same,growth inhibition,[1]; at 33.0 µM,90% (active)
same,growth inhibition,[1]; at 100.0 µM,88% (active)
same,growth inhibition,[2]; at 1.2 µM,2%
same,growth inhibition,[2]; at 3.7 µM,6%
same,growth inhibition,[2]; at 11.0 µM,6%
same,growth inhibition,[2]; at 33.0 µM,21%
same,growth inhibition,[2]; at 100.0 µM,56%
same,growth inhibition,[3]; at 1.2 µM,1%
same,growth inhibition,[3]; at 3.7 µM,17%
same,growth inhibition,[3]; at 11.0 µM,14%
same,growth inhibition,[3]; at 33.0 µM,31%
same,growth inhibition,[3]; at 100.0 µM,45%
same,growth inhibition,[4]; at 1.2 µM,2%
same,growth inhibition,[4]; at 3.7 µM,21%
same,growth inhibition,[4]; at 11.0 µM,18%
same,growth inhibition,[4]; at 33.0 µM,34%
same,growth inhibition,[4]; at 100.0 µM,55%
same,growth inhibition,[5]; at 1.2 µM,33%
same,growth inhibition,[5]; at 3.7 µM,72% (active)
same,growth inhibition,[5]; [17],61%
same,growth inhibition,[5]; at 11.0 µM,82% (active)
same,growth inhibition,[5]; at 33.0 µM,86% (active)
same,growth inhibition,[5]; [18],75% (active)
same,growth inhibition,[5]; at 50.0 µM,56.4%
same,growth inhibition,[5]; at 100.0 µM,82% (active)
same,growth inhibition,[6]; at 1.2 µM,13%
same,growth inhibition,[6]; at 3.7 µM,60%
same,growth inhibition,[6]; [17],56%
same,growth inhibition,[6]; at 11.0 µM,84% (active)
same,growth inhibition,[6]; at 33.0 µM,90% (active)
same,growth inhibition,[6]; [18],89% (active)
same,growth inhibition,[6]; at 50.0 µM,73.8% (active)
same,growth inhibition,[6]; at 100.0 µM,87% (active)
same,growth inhibition,[7]; at 1.2 µM,23%
same,growth inhibition,[7]; at 3.7 µM,80% (active)
same,growth inhibition,[7]; at 11.0 µM,89% (active)
same,growth inhibition,[7]; at 33.0 µM,92% (active)
same,growth inhibition,[7]; at 100.0 µM,89% (active)
same,growth inhibition,[8]; [17],40%
same,growth inhibition,[8]; [18],13%
same,growth inhibition,[8]; at 50.0 µM,51.5%
same,growth inhibition,[9]; at 1.2 µM,6%
same,growth inhibition,[9]; at 3.7 µM,19%
same,growth inhibition,[9]; at 11.0 µM,21%
same,growth inhibition,[9]; at 33.0 µM,34%
same,growth inhibition,[9]; at 100.0 µM,57%
same,growth inhibition,[10]; [17],44%
same,growth inhibition,[10]; [18],84% (active)
same,growth inhibition,[10]; at 50.0 µM,83.2% (active)
same,growth inhibition,[11]; at 1.2 µM,-41%
same,growth inhibition,[11]; at 3.7 µM,-56%
same,growth inhibition,[11]; [17],-12%
same,growth inhibition,[11]; at 11.0 µM,-27%
same,growth inhibition,[11]; at 33.0 µM,0%
same,growth inhibition,[11]; [18],-48%
same,growth inhibition,[11]; at 50.0 µM,-12.1%
same,growth inhibition,[11]; at 100.0 µM,39%
same,growth inhibition,[12]; at 1.2 µM,-17%
same,growth inhibition,[12]; at 3.7 µM,-21%
same,growth inhibition,[12]; at 11.0 µM,-9%
same,growth inhibition,[12]; at 33.0 µM,-1%
same,growth inhibition,[12]; at 100.0 µM,42%
same,growth inhibition,[13]; at 1.2 µM,6%
same,growth inhibition,[13]; at 3.7 µM,20%
same,growth inhibition,[13]; at 11.0 µM,26%
same,growth inhibition,[13]; at 33.0 µM,38%
same,growth inhibition,[13]; at 100.0 µM,66%
same,growth inhibition,[14]; at 1.2 µM,67%
same,growth inhibition,[14]; at 3.7 µM,76% (active)
same,growth inhibition,[14]; at 11.0 µM,84% (active)
same,growth inhibition,[14]; at 33.0 µM,85% (active)
same,growth inhibition,[14]; at 100.0 µM,84% (active)
same,growth inhibition,[15]; [17],33%
same,growth inhibition,[15]; [18],71% (active)
same,growth inhibition,[15]; at 50.0 µM,82.8% (active)
same,growth inhibition,[16]; at 1.2 µM,89% (active)
same,growth inhibition,[16]; at 3.7 µM,93% (active)
same,growth inhibition,[16]; at 11.0 µM,93% (active)
same,growth inhibition,[16]; at 33.0 µM,91% (active)
same,growth inhibition,[16]; at 100.0 µM,87% (active)
Cc1ccc(S(=O)(=O)NC(=O)C2C(=O)CC3(CCCCC3)CC2=O)cc1,growth inhibition,[1]; at 1.2 µM,-22%
same,growth inhibition,[1]; at 3.7 µM,-37%
same,growth inhibition,[1]; at 11.0 µM,-34%
same,growth inhibition,[1]; at 33.0 µM,7%
same,growth inhibition,[1]; at 100.0 µM,36%
same,growth inhibition,[2]; at 1.2 µM,-22%
same,growth inhibition,[2]; at 3.7 µM,-16%
same,growth inhibition,[2]; at 11.0 µM,-20%
same,growth inhibition,[2]; at 33.0 µM,67%
same,growth inhibition,[2]; at 100.0 µM,83% (active)
same,growth inhibition,[3]; at 1.2 µM,-3%
same,growth inhibition,[3]; at 3.7 µM,-21%
same,growth inhibition,[3]; at 11.0 µM,-18%
same,growth inhibition,[3]; at 33.0 µM,-12%
same,growth inhibition,[3]; at 100.0 µM,-21%
same,growth inhibition,[4]; at 1.2 µM,-24%
same,growth inhibition,[4]; at 3.7 µM,-16%
same,growth inhibition,[4]; at 11.0 µM,-13%
same,growth inhibition,[4]; at 33.0 µM,80% (active)
same,growth inhibition,[4]; at 100.0 µM,85% (active)
same,growth inhibition,[5]; at 1.2 µM,-12%
same,growth inhibition,[5]; at 3.7 µM,-6%
same,growth inhibition,[5]; [17],10%
same,growth inhibition,[5]; at 11.0 µM,-23%
same,growth inhibition,[5]; at 33.0 µM,5%
same,growth inhibition,[5]; [18],25%
same,growth inhibition,[5]; at 50.0 µM,-9.4%
same,growth inhibition,[5]; at 100.0 µM,35%
same,growth inhibition,[6]; at 1.2 µM,-25%
same,growth inhibition,[6]; at 3.7 µM,-30%
same,growth inhibition,[6]; [17],12%
same,growth inhibition,[6]; at 11.0 µM,20%
same,growth inhibition,[6]; at 33.0 µM,79% (active)
same,growth inhibition,[6]; [18],26%
same,growth inhibition,[6]; at 50.0 µM,30.1%
same,growth inhibition,[6]; at 100.0 µM,83% (active)
same,growth inhibition,[7]; at 1.2 µM,-29%
same,growth inhibition,[7]; at 3.7 µM,-44%
same,growth inhibition,[7]; at 11.0 µM,3%
same,growth inhibition,[7]; at 33.0 µM,82% (active)
same,growth inhibition,[7]; at 100.0 µM,86% (active)
same,growth inhibition,[8]; [17],11%
same,growth inhibition,[8]; [18],21%
same,growth inhibition,[8]; at 50.0 µM,-16.6%
same,growth inhibition,[9]; at 1.2 µM,-12%
same,growth inhibition,[9]; at 3.7 µM,1%
same,growth inhibition,[9]; at 11.0 µM,4%
same,growth inhibition,[9]; at 33.0 µM,77% (active)
same,growth inhibition,[9]; at 100.0 µM,84% (active)
same,growth inhibition,[10]; [17],5%
same,growth inhibition,[10]; [18],-1%
same,growth inhibition,[10]; at 50.0 µM,-8.9%
same,growth inhibition,[11]; at 1.2 µM,-5%
same,growth inhibition,[11]; at 3.7 µM,23%
same,growth inhibition,[11]; [17],20%
same,growth inhibition,[11]; at 11.0 µM,5%
same,growth inhibition,[11]; at 33.0 µM,72% (active)
same,growth inhibition,[11]; [18],16%
same,growth inhibition,[11]; at 50.0 µM,-17.9%
same,growth inhibition,[11]; at 100.0 µM,74% (active)
same,growth inhibition,[12]; at 1.2 µM,-39%
same,growth inhibition,[12]; at 3.7 µM,-28%
same,growth inhibition,[12]; at 11.0 µM,20%
same,growth inhibition,[12]; at 33.0 µM,84% (active)
same,growth inhibition,[12]; at 100.0 µM,83% (active)
same,growth inhibition,[13]; at 1.2 µM,-2%
same,growth inhibition,[13]; at 3.7 µM,-11%
same,growth inhibition,[13]; at 11.0 µM,13%
same,growth inhibition,[13]; at 33.0 µM,82% (active)
same,growth inhibition,[13]; at 100.0 µM,88% (active)
same,growth inhibition,[14]; at 1.2 µM,-12%
same,growth inhibition,[14]; at 3.7 µM,-8%
same,growth inhibition,[14]; at 11.0 µM,4%
same,growth inhibition,[14]; at 33.0 µM,68%
same,growth inhibition,[14]; at 100.0 µM,79% (active)
same,growth inhibition,[15]; [17],42%
same,growth inhibition,[15]; [18],71% (active)
same,growth inhibition,[15]; at 50.0 µM,-61.4%
same,growth inhibition,[16]; at 1.2 µM,-15%
same,growth inhibition,[16]; at 3.7 µM,-2%
same,growth inhibition,[16]; at 11.0 µM,-16%
same,growth inhibition,[16]; at 33.0 µM,14%
same,growth inhibition,[16]; at 100.0 µM,48%
